Test [1] can be described thus: compounds binding Alexa647 anti-His antibody – biochemical, small-molecule microarray, 635 nm fluorescence, artefact control for SMM control protein annotation, primary screen (AID 1128).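 Also: score merges feature fluorescence with signal-to-noise for each printed compound spot.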 As to conditions: higher = more signal.
Test [2] concerns Human papillomavirus type 1a E7 protein (residues 1-88). In words: HPV1a E7 small-molecule binders, primary screen, biochemical, small-molecule microarray, residues 1-88, 635 nm (AID 1129). Conditions: small-molecule microarray binding, fluorescence 635 nm; higher = more signal.
Test [3] concerns the target Focal adhesion kinase 1 (Homo sapiens) (UniProt Q05397). In words: PTK2 protein binding on printed compound slides – biochemical, small-molecule microarray, 635/667 nm fluorescence, BSA, DTT, primary screen (AID 1130).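 Also: composite of spot emission at 667 nm and signal to noise over triplicate slides.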 As to conditions: 635 nm fluorescence, higher = more signal.
For test [4], the system named is Fibrinogen (Alexa647-labelled). In words: Alexa647-fibrinogen binding to printed small molecules – biochemical, small-molecule microarray, 635/667 nm fluorescence, artefact control for SMM control-protein annotation, profiling panel (AID 1131).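 Also: z-score merges 667 nm fluorescence with per-spot signal-to-noise over triplicate slides.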 As to conditions: fibrinogen-A647 binding fluorescence, higher = more signal.
Test [5] deals with Follistatin (Homo sapiens) (UniProt P19883). In words: FST protein binding to printed compounds – biochemical, small-molecule microarray, 635/667 nm fluorescence, primary screen (AID 1132). Conditions: 635 nm fluorescence, higher = more signal.
In test [6] the target is Fibroblast growth factor 2 (Homo sapiens) (UniProt P09038). The experiment in a line: basic fibroblast growth factor binding to printed compounds – biochemical, small-molecule microarray, 635/667 nm fluorescence, primary screen (AID 1133). As to conditions: FGF2, fluorescence 635/667, higher = more signal.
A short description of test [7]: JC-1 mitochondrial potential readout, lung cancer cells – cell-based, A549, JC-1 fluorescence, basal, 24 h, 100 nL, profiling panel (AID 1138).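 Also: A549 lung adenocarcinoma cells under basal conditions with no added stimulus; test concentration not given here.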 As to conditions: higher = more signal.
The subject of a further test is Lefty1. The experiment in a line: Lefty1 protein binding to printed compounds – biochemical, small-molecule microarray, 635/667 nm fluorescence, primary screen (AID 1139). As to conditions: fluorescence 635/667, higher = more signal.
In test [8] the test system is wheat germ agglutinin (Triticum aestivum), Alexa647-labelled. In words: Alexa647-WGA lectin binding to printed small molecules – biochemical, small-molecule microarray, 635/667 nm fluorescence, artefact control for SMM control-protein annotation, profiling panel (AID 1140).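 Also: score merges 667 nm feature emission with signal to noise over triplicate slides.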 As to conditions: WGA-A647 binding, 635 nm fluorescence, higher = more signal.
Test [9] deals with Luciferin 4-monooxygenase (Photinus pyralis) (UniProt P08659). The experiment in a line: inhibition of purified Photinus pyralis luciferase – biochemical, luminescence, purified enzyme, 2006 set, primary screen (AID 1141).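 Also: cell-free assay with purified firefly luciferase at 100 ng per well in PBS; test concentration not given here.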 As to conditions: purified firefly luciferase, SteadyGlo luminescence, 30 min; higher = more signal, called active from +8 up or from −8 down.
The test system of test [10] is Wnt5a (protein binding on small-molecule microarray). The experiment in a line: small molecules binding Wnt5a protein – biophysical, small-molecule microarray, 635/667 nm fluorescence, primary screen (AID 1142).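 Also: fluorescence read at 667 nm with signal to noise per printed feature.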 As to conditions: 635 nm fluorescence, higher = more signal.
Test [11] is described as follows: ATP-based viability of Huh7 replicon cells – cell-based, CellTiter-Glo luminescence, basal, 48 h, cytotoxicity control for HCV replication inhibitor project, primary screen (AID 1143).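 Also: Huh7 hepatoma cells carrying a hepatitis C replication reporter with no stimulus; test concentration not given here.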 As to conditions: higher = more signal, called active from +8 up or from −8 down. (In general: A replicon is a self-replicating genome or part of one, used to study replication in cells.)

Test [12] in a line: Pseudomonas biofilm growth suppression – PAO1 strain, BacTiter-Glo luminescence, LB-PBS, primary screen (AID 1144). Conditions: P. aeruginosa PAO1 biofilm, 12 h, higher = more signal.
Test [13] is described as follows: basal CRE-LacZ reporter activity in PC12 – cell-based, unstimulated, primary screen (AID 1145). As to conditions: no forskolin, luminescence, 4.5 h, higher = more signal, called active from +8 up or from −8 down.
Test [14] can be described thus: forskolin-driven CRE-LacZ activity in PC12 – cell-based, CRE-LacZ reporter, forskolin-stimulated, primary screen (AID 1146).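 Also: PC12 cells with 6xCRE LacZ reporter stimulated by forskolin 10 µM; beta-galactosidase reporter signal reflecting CREB driven transcription.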 Conditions: luminescence, 4.5 h, higher = more signal, called active from +8 up or from −8 down.
For test [15], the target named is Streptavidin (Streptomyces avidinii) (UniProt P22629). In words: compounds binding control protein streptavidin – biophysical, small-molecule microarray, 635/667 nm fluorescence, artefact control for SMM compound annotation, primary screen (AID 1147).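 Also: signal reflects streptavidin binding to arrayed compounds as a control protein.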 Conditions: higher = more signal.
Test [16] can be described thus: probe aInhba binding on compound microarray – biochemical, small-molecule microarray, 635/667 nm fluorescence, primary screen (AID 1148).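 Also: score merges 667nm spot fluorescence with signal-to-noise for antibody binding to printed compounds.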 Conditions: higher = more signal.
Test [17] deals with Torsin-1A (Homo sapiens) (UniProt O14656). The experiment in a line: TOR1A wild-type binding on microarray – cell lysate, small-molecule microarray, lysate, 635/667 nm, primary screen (AID 1149). As to conditions: COS7 hTOR1A-WT lysate, 635 nm fluorescence, higher = more signal.
The target is the same in test [18]. The experiment in a line: torsin A mutant lysate binding on microarrays – cell lysate, small-molecule microarray, COS7 lysate, 635/667 nm fluorescence, primary screen (AID 1150).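 Also: score pools 667 nm emission and signal to noise measuring lysate protein binding.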 Conditions: COS7 hTOR1A mutant lysate, 635 nm fluorescence, higher = more signal.
The test system of test [19] is Sonic hedgehog protein (Shh). The experiment in a line: Sonic hedgehog microarray binding compounds – biochemical, small-molecule microarray, 635/667 nm fluorescence, primary screen (AID 1151).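 Also: Shh protein binding to compounds spotted on small-molecule microarray slides; score combines spot fluorescence intensity with signal-to-noise across triplicate slides.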 As to conditions: 635 nm fluorescence, higher = more signal.

Structures are written as SMILES. Values joined by “and” are separate entries in the source; they are usually repeats but may differ in a detail not shown here. Equal values may be shown once. Active and inactive are the calls of the source. Unless noted, no rule for the calls is given here.

Streptavidin (Streptomyces avidinii), sequence (P22629 whole entry, looked up): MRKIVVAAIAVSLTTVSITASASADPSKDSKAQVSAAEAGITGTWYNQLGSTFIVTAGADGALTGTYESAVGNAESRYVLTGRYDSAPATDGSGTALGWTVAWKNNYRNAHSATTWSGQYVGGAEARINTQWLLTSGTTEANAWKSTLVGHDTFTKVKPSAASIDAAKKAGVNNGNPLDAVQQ
Fibroblast growth factor 2 (Homo sapiens), sequence (P09038 whole entry, looked up): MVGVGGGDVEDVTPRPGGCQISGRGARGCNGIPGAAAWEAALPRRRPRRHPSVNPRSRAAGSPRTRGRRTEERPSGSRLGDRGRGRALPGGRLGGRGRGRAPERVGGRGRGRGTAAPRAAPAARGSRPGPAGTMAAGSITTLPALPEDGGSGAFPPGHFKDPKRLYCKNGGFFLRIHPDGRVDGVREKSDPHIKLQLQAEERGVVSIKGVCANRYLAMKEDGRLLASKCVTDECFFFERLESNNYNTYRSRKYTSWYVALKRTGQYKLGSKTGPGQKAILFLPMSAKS
Follistatin (Homo sapiens), sequence (P19883 whole entry, looked up): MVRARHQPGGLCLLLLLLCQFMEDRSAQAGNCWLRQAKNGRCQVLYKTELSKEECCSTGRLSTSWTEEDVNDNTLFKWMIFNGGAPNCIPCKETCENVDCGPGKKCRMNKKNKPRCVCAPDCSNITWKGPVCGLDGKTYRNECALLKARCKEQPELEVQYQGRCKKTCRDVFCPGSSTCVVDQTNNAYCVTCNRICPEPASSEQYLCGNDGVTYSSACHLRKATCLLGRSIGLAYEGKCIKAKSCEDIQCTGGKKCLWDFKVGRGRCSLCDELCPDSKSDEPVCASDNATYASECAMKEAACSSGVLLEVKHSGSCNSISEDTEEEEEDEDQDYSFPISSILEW
Luciferin 4-monooxygenase (Photinus pyralis), sequence (P08659 whole entry, looked up): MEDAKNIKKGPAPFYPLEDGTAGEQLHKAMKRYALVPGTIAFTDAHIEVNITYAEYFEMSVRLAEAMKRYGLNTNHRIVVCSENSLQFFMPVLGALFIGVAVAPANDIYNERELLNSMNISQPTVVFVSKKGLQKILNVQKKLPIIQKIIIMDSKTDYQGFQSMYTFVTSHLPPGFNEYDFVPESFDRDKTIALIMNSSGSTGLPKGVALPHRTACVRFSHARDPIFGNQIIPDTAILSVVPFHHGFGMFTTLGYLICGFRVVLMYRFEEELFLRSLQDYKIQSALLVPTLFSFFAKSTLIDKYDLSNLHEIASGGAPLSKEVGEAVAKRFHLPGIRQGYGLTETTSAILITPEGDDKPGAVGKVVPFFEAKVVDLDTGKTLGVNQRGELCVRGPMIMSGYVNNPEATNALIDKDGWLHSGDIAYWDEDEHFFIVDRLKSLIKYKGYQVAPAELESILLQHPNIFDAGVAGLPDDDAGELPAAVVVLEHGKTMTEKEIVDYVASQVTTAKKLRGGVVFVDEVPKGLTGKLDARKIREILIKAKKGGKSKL
Torsin-1A (Homo sapiens), sequence (O14656 whole entry, looked up): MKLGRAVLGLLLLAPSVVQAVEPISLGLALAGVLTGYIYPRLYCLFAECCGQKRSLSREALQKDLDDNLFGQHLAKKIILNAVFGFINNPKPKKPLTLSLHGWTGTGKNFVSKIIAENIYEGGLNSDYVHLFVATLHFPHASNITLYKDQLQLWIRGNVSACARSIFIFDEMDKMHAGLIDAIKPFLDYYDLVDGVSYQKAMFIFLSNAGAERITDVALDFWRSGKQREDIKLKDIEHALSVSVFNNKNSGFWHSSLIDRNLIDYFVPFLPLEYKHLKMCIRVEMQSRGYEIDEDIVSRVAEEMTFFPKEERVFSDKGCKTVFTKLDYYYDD
Focal adhesion kinase 1 (Homo sapiens), sequence (Q05397 whole entry, looked up): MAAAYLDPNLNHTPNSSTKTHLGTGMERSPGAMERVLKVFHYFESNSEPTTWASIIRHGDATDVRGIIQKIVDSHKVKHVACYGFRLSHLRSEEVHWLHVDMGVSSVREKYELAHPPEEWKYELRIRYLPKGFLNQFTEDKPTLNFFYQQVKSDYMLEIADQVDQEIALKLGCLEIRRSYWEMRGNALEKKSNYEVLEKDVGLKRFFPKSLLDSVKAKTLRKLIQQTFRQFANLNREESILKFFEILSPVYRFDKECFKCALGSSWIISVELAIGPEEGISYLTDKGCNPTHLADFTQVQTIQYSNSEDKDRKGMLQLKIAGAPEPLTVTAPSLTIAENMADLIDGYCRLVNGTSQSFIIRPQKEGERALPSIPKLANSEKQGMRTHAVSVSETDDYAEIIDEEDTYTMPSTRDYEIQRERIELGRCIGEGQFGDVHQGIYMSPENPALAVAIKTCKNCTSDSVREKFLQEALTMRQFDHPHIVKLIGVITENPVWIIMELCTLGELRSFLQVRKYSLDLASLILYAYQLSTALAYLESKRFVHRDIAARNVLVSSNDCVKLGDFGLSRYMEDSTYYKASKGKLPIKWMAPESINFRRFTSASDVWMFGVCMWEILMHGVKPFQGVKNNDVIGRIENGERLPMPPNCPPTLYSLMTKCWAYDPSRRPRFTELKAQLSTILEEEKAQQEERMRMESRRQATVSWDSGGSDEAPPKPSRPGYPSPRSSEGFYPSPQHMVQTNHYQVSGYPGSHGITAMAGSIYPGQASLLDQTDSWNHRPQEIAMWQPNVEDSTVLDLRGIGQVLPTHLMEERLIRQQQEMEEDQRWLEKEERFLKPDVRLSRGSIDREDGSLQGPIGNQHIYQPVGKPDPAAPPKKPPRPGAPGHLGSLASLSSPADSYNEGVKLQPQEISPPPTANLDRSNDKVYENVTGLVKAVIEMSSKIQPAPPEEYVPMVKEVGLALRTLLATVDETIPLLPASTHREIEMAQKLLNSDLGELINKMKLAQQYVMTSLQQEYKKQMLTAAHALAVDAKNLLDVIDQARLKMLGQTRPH

Regarding `CC(C)=CCCC(C)=CCON=C1C[C@@H](O)[C@@H](O)[C@@H]2[C@@H]3C(=O)N([C@@H](C)c4ccccc4)C(=O)[C@@H]3CC[C@H]12`, the composite z-score in [1] came to 0.798; in test [2], 1.01; in test [3], 0.89; in [4] it was 0.558; in test [5] it was 0.676; in [6] it was 0.364. For the same compound, the composite z-score was 0.581 with Lefty1; 0.324 in test [8]; 0.111 in test [10]; 0.0138 in test [15]; -0.233 in [16]; 0.594 with Torsin-1A (Homo sapiens) [17]. For the same compound, the composite z-score in the test with Torsin-1A (Homo sapiens) [18] is 0.26; in test [19], 1.18. Besides, the z-score in test [7] was 0.824; in [9] it was -0.677 (inactive); in test [11], -3.97 (inactive); in test [12], 1.09 (inactive); in test [13], -0.295 (inactive); in test [14] it was -0.323 (inactive).

`C=CC[C@@H](O)c1ccc(O)c2ccccc12`: the composite z-score in test [1] was 1.02 and 1.68; in [2] it was 0.647 and 1.11; in test [3] it was -0.618 and 0.11; in test [4], 0.353 and 0.0525; in [5] it was 1.38 and 1.39; in [6], 1.48 and 1.7. Further, the composite z-score was 1.4 and 1.06 with Lefty1; 0.175 and 0.379 in [8]; 0.173 and 0.435 in test [10]; 0.49 and 0.679 in test [15]; -0.0553 and -0.141 in test [16]; 0.261 and 0.0205 in the test with Torsin-1A (Homo sapiens) [17]. The composite z-score with Torsin-1A (Homo sapiens) [18] was 0.426 and 0.369; in test [19] it was 1.96 and 1.82. Besides, the z-score was 0.388 and -0.59 in test [7]; -2.65 (inactive) and -2.18 (inactive) in test [9]; 0.794 (inactive) and -0.721 (inactive) in test [11]; -0.498 (inactive) and -1.33 (inactive) in test [12]; 3.25 (inactive) and 2.1 (inactive) in [13]; 2.5 (inactive) and 5.93 (inactive) in [14].

`CCCC[C@@H]1CN2[C@@H](CC[C@@H](C)[C@@H]2c2ccc(Br)cc2)C(=O)O1`: the composite z-score in test [1] is 2.07 and 0.917; in test [2], 1.16 and 0.572; in test [3], 0.367 and -0.0877; in [4], 0.822 and 0.727; in test [5], 0.493 and 0.606; in [6] it was 0.295 and 0.952. The composite z-score with Lefty1 was 0.647 and 0.882; in [8], 0.303 and 0.182; in [10], -0.0248 and 0.0673; in test [15], 0.119 and 0.117; in [16], -0.101 and 0.0074; with Torsin-1A (Homo sapiens) [17], 0.434 and -0.0758. The composite z-score with Torsin-1A (Homo sapiens) [18] is 0.458 and 0.139; in [19] it was 0.611 and 0.993. Moreover, the z-score in test [7] was -0.555 and 1.63; in test [9], 0.355 (inactive) and -0.572 (inactive); in test [11], -0.216 (inactive) and -0.116 (inactive); in [12], 0.283 (inactive) and 1.16 (inactive); in test [13], -0.704 (inactive) and 1.1 (inactive); in test [14], 0.693 (inactive) and 0.189 (inactive).

On to `CO[C@H]1COC(=O)CC=C[C@@H](C)COC(=O)[C@H](CCSC)NC(=O)CC=C[C@@H]1C`, for which the composite z-score in [1] was 0.512 and -0.138; in [2], -0.375 and -0.74; in test [3], 0.285 and -0.776; in test [4], -1.19 and -1.63; in [5], 1.5 and 1.58; in test [6] it was 1.97 and 1.78. Further, the composite z-score in the test on Lefty1 is 1.79 and 1.82; in [8], -0.353 and -1.42; in test [10] it was 0.748 and 0.382; in test [15], -0.909 and -1.04; in [16] it was -0.0645 and -0.341; with Torsin-1A (Homo sapiens) [17] it was 3.27 and 3.04. Also, the composite z-score with Torsin-1A (Homo sapiens) [18] was 3.74 and 3.09; in test [19] it was 1.74 and 2.35. Moreover, the z-score in test [7] is -1.26 and 0.523; in test [9], -0.142 (inactive) and -0.463 (inactive); in [11], -1.11 (inactive) and -1.94 (inactive); in [12], -0.2 (inactive); in test [13] it was -0.473 (inactive) and 0.882 (inactive); in test [14] it was -0.367 (inactive) and -0.742 (inactive).
